Rows were chosen to be rich in hits. Some 2.8% of all compounds tested hit in one or more screens of this group.
PME-1 inh = PME-1 inhibitors via competitive probe labeling, primary screen, biochemical, fluorescence polarization, FP-Rh probe, HTS; 320,000 compounds, 0.53% hits; AID 2130, 2009; inhibition, % at 5.9 µM; recombinant PME-1; Protein phosphatase methylesterase 1 (Homo sapiens), Q9Y570;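 active = inhibition above the campaign mean of all compounds plus 3 SD, cut at about 26% in these data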;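 note: competitive labeling of PME-1 active site by serine hydrolase directed probe; inhibitors block probe labeling so polarization falls and inhibition rises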
PAFAH1B3 inh = PAFAH1B3 enzyme inhibitors, primary screen, biochemical, fluorescence polarization, human | recombinant PAFAH1B3, FP-rhodamine probe | 340,000 compounds, 0.28% hits | Platelet-activating factor acetylhydrolase IB subunit alpha1 (Homo sapiens), Q15102 | inhibition, % at 3.39 µM;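 active = inhibition above the screen-wide average of all tested compounds plus 3 SD, cut at about 25% in these data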
Target sequence (Q15102 whole entry, looked up): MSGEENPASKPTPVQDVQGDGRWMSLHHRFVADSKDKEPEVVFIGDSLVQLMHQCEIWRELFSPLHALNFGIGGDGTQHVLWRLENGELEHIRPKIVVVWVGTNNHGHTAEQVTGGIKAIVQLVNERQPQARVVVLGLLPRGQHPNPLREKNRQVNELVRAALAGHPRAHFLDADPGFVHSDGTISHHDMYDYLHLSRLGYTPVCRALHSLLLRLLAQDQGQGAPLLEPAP
PAFAH1B2 FP inh = PAFAH1B2 enzyme inhibitors, primary screen, biochemical, fluorescence polarization, human. 340,000 compounds, 1.2% hits. AID 492953, 2010. recombinant PAFAH1B2, FP-rhodamine activity probe. Platelet-activating factor acetylhydrolase IB subunit alpha2 (Homo sapiens), P68402. inhibition, % at 3.39 µM;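 active = inhibition above the mean of all tested compounds plus 3 SD, cut at about 24% in these data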
Target sequence (P68402 whole entry, looked up): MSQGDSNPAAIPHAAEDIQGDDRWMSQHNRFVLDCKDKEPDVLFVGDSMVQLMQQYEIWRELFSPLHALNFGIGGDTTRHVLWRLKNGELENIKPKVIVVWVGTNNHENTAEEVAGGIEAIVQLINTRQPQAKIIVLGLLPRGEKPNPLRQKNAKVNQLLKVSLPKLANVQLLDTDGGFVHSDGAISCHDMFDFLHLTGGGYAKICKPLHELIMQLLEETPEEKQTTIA
Fam108B counter = mouse Fam108B serine hydrolase inhibitors, primary screen, counter-screen for RBBP9 inhibitor project, biochemical, fluorescence polarization. 300,000 compounds, 0.33% hits. recombinant Fam108B, FP-Rh probe fluorescence polarization. AID 1947, 2009. inhibition, % at 9.51 µM;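 active = inhibition above the screen mean inhibition plus 3 SD, computed separately per campaign, cut at about 18% in these data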;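 note: inhibitors lower polarization as less probe binds the enzyme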
pPAFAH inh = pPAFAH enzyme inhibitors, primary screen, biochemical, fluorescence polarization, human; Platelet-activating factor acetylhydrolase (Homo sapiens), Q13093; recombinant pPAFAH, FP-rhodamine probe fluorescence polarization; inhibition, % at 3.39 µM; 330,000 compounds, 1.5% hits; AID 463082, 2010;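 active = inhibition above the mean inhibition across the screen plus 3 SD, cut at about 25% in these data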;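 note: inhibitors block binding of the rhodamine activity-based probe so polarization drops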
PAFAH2 inh = PAFAH2 enzyme inhibitors, primary screen, biochemical, fluorescence polarization, human; Platelet-activating factor acetylhydrolase 2, cytoplasmic (Homo sapiens), Q99487; recombinant PAFAH2, FP-rhodamine activity probe; inhibition, % at 3.39 µM; 340,000 compounds, 0.99% hits;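 active = inhibition above the mean over all tested compounds plus 3 SD, cut at about 30% in these data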;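 note: inhibitors block probe labeling of enzyme so polarization drops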
Of the large screens only hits and unclear results are named; the others gave an inactive call.

O=C(O)c1[nH]c2ccc(Cl)cc2c1CCN1C(=O)c2ccccc2C1=O	PAFAH1B2 FP inh 84
Cc1cn(CC(=O)NCc2ccc(N(C)C)cc2)c(=O)[nH]c1=O	none (no result: PME-1 inh, Fam108B counter, pPAFAH inh)
Cc1c(NC(=O)C(C)OC(=O)c2ccc([N+](=O)[O-])s2)c(=O)n(-c2ccccc2)n1C (stereo not drawn)	PAFAH1B3 inh 33, pPAFAH inh 30
CC(C)(C)c1ccc(OCC(=O)NNC(=O)Cc2cccs2)cc1	PAFAH1B2 FP inh 26
CCC(C(=O)NCC1CCCO1)N(Cc1ccccc1)C(=O)CNS(=O)(=O)c1ccccc1 (stereo not drawn)	none
Cc1ccc(SCC2(O)CCN(C(=O)c3ccc(Cl)cc3)CC2)cc1	pPAFAH inh 28
COc1cccc2sc(Nc3nnc(-c4cccs4)o3)nc12	none
Cc1ccc(NC(=O)CN2CCN(S(=O)(=O)c3ccc(F)cc3)CC2)cc1C	none (no result: Fam108B counter)
COc1ccccc1C/C(N)=N/OC(=O)COc1cccc(C)c1C	none
CC(C)(C)C(=O)Nc1cc(NC(=O)C(C)(C)C)cc(C(=O)NNC(=O)c2ccncc2)c1	none
CN1C(=O)NC(c2ccccc2[N+](=O)[O-])C2=C1CC(C)(C)CC2=O (stereo not drawn)	none
Cc1cccc(CNc2ccc(S(=O)(=O)N3CCCCC3)cc2)c1	none (no result: Fam108B counter)
Cc1sc2ncnc(OCC(=O)N3CCN(S(=O)(=O)c4ccc(Cl)cc4)CC3)c2c1C	PME-1 inh 40
O=C(NCc1cccnc1)c1cc(Sc2cccc(Cl)c2)nc2ccccc12	pPAFAH inh 33.2
O=S1(=O)CCOC[C@H](c2ccccc2)N1Cc1cccc(Cl)c1	PAFAH1B2 FP inh 29
O=C(O)c1cc(NC(=S)NC(=O)C(c2ccccc2)c2ccccc2)ccc1Cl	PAFAH1B2 FP inh 32
CCCC[C@H]1COCCS(=O)(=O)N1Cc1cccc(F)c1	none
COCCN(Cc1ccco1)C(=O)Cn1ncc2c(=O)oc3ccccc3c21	none
CCC(C)(C)C1CCc2[nH]nc(C(=O)NCCNC(=O)OC(C)(C)C)c2C1 (stereo not drawn)	PAFAH1B2 FP inh 27.7
COc1ccc(NS(=O)(=O)c2cccc(NC(=O)CCC(=O)c3cccs3)c2)cc1	pPAFAH inh 33
Cc1cccc(C(=O)OCC(=O)NN2C(=O)NC3(CCCCC3)C2=O)c1	none (no result: Fam108B counter)
Cc1c(Cl)cccc1N1C(=O)CC(NNC(=O)c2ccc3c(c2)OCO3)C1=O (stereo not drawn)	none (no result: PME-1 inh, Fam108B counter)
COc1ccc(C(=O)ON=C2CCN(c3ccc([N+](=O)[O-])cc3)CC2)cc1	PAFAH2 inh 88.8
O=Cc1cccc(OC(=O)/C=C/c2ccco2)c1	pPAFAH inh 30
Cc1ccc(S(=O)(=O)N2CCOCC2)cc1NC(=O)CSc1nnc(COc2ccccc2F)n1N	none (no result: PME-1 inh, Fam108B counter, pPAFAH inh)
CCOc1ccc(CNc2ccc3c(c2)ncn3C)cc1	none
Cc1c(N=Cc2cc3c(cc2[N+](=O)[O-])OCO3)cccc1[N+](=O)[O-]	pPAFAH inh 49
Cc1ccc(N(CN2C(=O)C3C4CCC(C4)C3C2=O)C(=O)c2ccco2)cc1 (stereo not drawn)	none
CCC(C)NC(=O)c1ccc(C)c(NC(=O)C2=C(C)OCCS2)c1 (stereo not drawn)	none
Cc1ccc(OCC(=O)NC2CCCCCC2)cc1C	none
COc1ccc2c(c1)CC/C2=N\OC(=O)c1cccc(C)c1	none
COc1ccc(C(CNC(=O)c2cccc(S(=O)(=O)NCc3ccccc3)c2)N(C)C)cc1 (stereo not drawn)	none
CCOC(=O)c1sc(N)c(C(=O)Nc2ccccc2OC)c1C	PME-1 inh 29
O=C(Nc1nnc(CCc2ccccc2)s1)c1cccc(F)c1	PAFAH1B2 FP inh 24.6

Compound activity (PubChem BioAssay)
